Sampled rows, rich in hits. Any-hit rate of the full collection: about 7%.
JMJD2A Tudor: qHTS Assay for Inhibitors of JMJD2A-Tudor Domain; Lysine-specific demethylase 4A (Homo sapiens), O75164; Potency, µM (series often up to 114 µM), usual class: inhibitors; 390,000 tested, 4.4% active; AlphaScreen JMJD2A-Tudor / H3K4me3 peptide binding; also: nearly all actives have a fitted effect of over 50% in size
GCN5L2 inh: qHTS Assay for Inhibitors of GCN5L2 | GCN5L2 HAT assay, ThioGlo1 CoA-SH fluorescence | Potency, µM (top dose mostly 58.9 µM), hits mostly inhibitors | 390,000 tested, 0.21% active | AID 504327, 2011
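ThioGlo1-coupled HAT assay: 20nM GCN5L2, 70uM acetyl-CoA, 75uM H3(1-25) peptide, pH 7.5. Fluorescence read at 340/540nm at start and after 20 min at room temperature.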
PLK1 PBD block: qHTS for Inhibitors of PLK1-PDB (polo-like kinase 1 - polo-box domain): Primary Screen. Serine/threonine-protein kinase PLK1 (Homo sapiens), P53350. Plk1 PBD binding of FITC phosphopeptide, fluorescence polarization. Potency, µM, usual class: inhibitors. 360,000 tested, 2.8% active; also: series mostly up to about 57 µM; nearly all actives have a fitted effect of over 65% in size
BAZ2B inh: qHTS Assay for Inhibitors of BAZ2B. Bromodomain adjacent to zinc finger domain protein 2B (Homo sapiens), Q9UIF8. AlphaScreen BAZ2B-H3K14Ac peptide displacement. Potency, µM (doses to about 114 µM), most hits filed as inhibitors. 360,000 tested, 4.4% active. AID 504333, 2011; also: nearly all actives have a fitted effect of over 60% in size
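Compounds, titrated to a top concentration of 110 uM, were incubated 30 min at room temperature with preformed BAZ2B/acetyl-K14 H3 peptide complex (50 nM each). Proximity signal was measured by AlphaScreen after 20 min with beads.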
HP1b binding inh: HTS for Inhibitors of HP1-beta Chromodomain Interactions with Methylated Histone Tails. 390,000 tested, 0.56% active. Potency, µM (doses to about 114 µM), most hits filed as inhibitors. Chromobox protein homolog 1 (Homo sapiens), P83916. AlphaScreen HP1-beta / biotin-H3K9me3 peptide binding; also: nearly all actives have a fitted effect of over 70% in size
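AlphaScreen: HP1-beta (50 nM) preformed 30 min with biotin-H3(1-18)K9me3 peptide (50 nM) in PBS pH 7.4, 0.01% Tween-20. Compound added for 30 min at RT, then streptavidin donor/nickel chelate acceptor beads (10 ug/mL) for 30 min.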
PI5P4Ka inh: qHTS for Inhibitors of phosphatidylinositol 5-phosphate 4-kinase (PI5P4K). PI5P4Kalpha enzyme, ADP-Glo luminescence, 60 min; hits give low values. max response, %. 330,000 tested, 1.2% active. AID 652105, 2013; active = max response of -50% or lower; inconclusive = between -30% and -50%; inactive = -30% or higher; also: value at the top dose of about 77 µM
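Reactions run in 0.038 M HEPES pH 7.4, 0.28 mM EGTA, 0.1% CHAPS and 5% DMSO, with PI5P4Kalpha, substrate, compound and 5 microM ATP final, one hour at room temperature. Readout is ADP-Glo luminescence.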
Large screens that a line does not name were inactive; ! = not active in a repeat. Unless noted, calls follow the shape of the dose curve; as a rule, active = well fitted curve in the direction sought with a large enough effect; inconclusive = small, poorly fitted or top-dose-only effect, or another doubt; inactive = no such curve, though single readings can be large; an effect the other way counts as inactive or inconclusive.

CCOc1ccc(C(c2c(O)cc(C)n(Cc3ccco3)c2=O)N2CCN(c3ccccc3)CC2)cc1 (configuration not stated)	JMJD2A Tudor inconclusive (no result: PLK1 PBD block, PI5P4Ka inh)
COc1cc([N+](=O)[O-])cc(/C=N/NC(=O)c2cncc(Br)c2)c1O	JMJD2A Tudor 20µM, BAZ2B inh 10µM
Cc1ccc(C(=O)Nc2ncccc2O)o1	JMJD2A Tudor 3.5µM, BAZ2B inh inconclusive
COc1ccc(-n2sc3ccccc3c2=O)cc1	PLK1 PBD block 2.7µM, PI5P4Ka inh -89 (no result: JMJD2A Tudor, GCN5L2 inh, BAZ2B inh, HP1b binding inh)
Cc1cccc(N(CC(=O)NC2CCCC2)C(=O)c2csnn2)c1C	none
COc1nc(NC(=O)c2ccc(F)cc2)nc(OC)c1-c1ccccc1	none
CCOc1ccccc1C(=O)NCC(=O)OCC(=O)N1CCCC1	none (no result: BAZ2B inh)
Cc1cc(OCC(=O)NCCc2cccc(F)c2)c2c(C)cc(=O)oc2c1	none
CCN=C1S/C(=C\c2cc(Br)c(O)c(OC)c2)C(=O)N1CC	PI5P4Ka inh -73.1
Oc1c(N=NC(=S)Nc2ccccc2F)c2ccccc2n1Cc1ccccc1Cl	JMJD2A Tudor 4µM, BAZ2B inh inconclusive, HP1b binding inh inconclusive
Cc1ccccc1OCCOCCN1CCCCCC1	JMJD2A Tudor inconclusive, BAZ2B inh inconclusive, HP1b binding inh inconclusive
O=S(=O)(c1cccc2cnccc12)N1CCCNCC1	JMJD2A Tudor 89µM
O=C(C1COc2ccccc2O1)N1CCN(S(=O)(=O)c2cc(F)ccc2F)CC1 (configuration not stated)	none
CCc1nc2ccc(C(=O)Nc3cccc(NS(C)(=O)=O)c3)cn2c1N(C)Cc1nccn1C	none (no result: JMJD2A Tudor, GCN5L2 inh, BAZ2B inh, HP1b binding inh)
Cc1cc(OCCN2CCCCC2)nc2ccccc12	JMJD2A Tudor inconclusive
COC(=O)CNC(=O)C(Cc1c[nH]c2ccccc12)NC(=O)Oc1ccccc1 (configuration not stated)	BAZ2B inh 0.71µM
O=C(NC1CCCCCC1)c1ccc(Cl)c(S(=O)(=O)N2CCOCC2)c1	none
CCCCN(C)c1c(C)nc2ccc(C(=O)N(C)Cc3ccco3)cn12	none (no result: JMJD2A Tudor, GCN5L2 inh, BAZ2B inh, HP1b binding inh)
CC(C)(C)NC(=O)CSc1ccc(S(=O)(=O)N2CCOCC2)cn1	none
CCCn1c(=O)c(C(=O)NCc2ccccc2)c(O)c2ccccc21	JMJD2A Tudor inconclusive, PLK1 PBD block 12µM
COc1ccccc1C1CC(=O)Nc2cc3c(cc21)OCCO3 (configuration not stated)	none (no result: PI5P4Ka inh)
O=C(C1=C(c2ccccc2)C(=O)c2ccccc2C1=O)c1ccccc1	JMJD2A Tudor 22.4µM, BAZ2B inh 12.6µM, HP1b binding inh inconclusive
CN(Cc1cnc2nc(N)nc(N)c2n1)c1ccc(C(=O)N[C@@H](CCC(=O)O)C(=O)O)cc1	GCN5L2 inh inconclusive, PI5P4Ka inh -68.3! (no result: BAZ2B inh)
CC(C)OC(=O)c1c(NC(=O)C2CC=CCC2C(=O)O)sc2c1CCCCC2 (configuration not stated)	PLK1 PBD block inconclusive, BAZ2B inh inconclusive
COc1ccc(CN(CC(=O)NCC2CCCO2)C(=O)CNS(=O)(=O)c2ccccc2)cc1 (configuration not stated)	none
CCCSC1=N/C(=C\c2ccsc2)C(=O)S1	GCN5L2 inh inconclusive
O=[N+]([O-])c1ccccc1S(=O)(=O)N1CCCCC1	PLK1 PBD block 27µM
COc1cc(/C=C2\S/C(=N/S(=O)(=O)Cc3ccccc3)NC2=O)c([N+](=O)[O-])cc1OC	BAZ2B inh inconclusive
COc1ccc(-n2c(SCC(=O)Nc3cc(C)on3)nc3c([nH]c4ccccc43)c2=O)cc1OC	none
CCOC(=O)c1c(S(=O)(=O)NCC(=O)Nc2cc(C)ccn2)c(C)n(C)c1C	none
COc1cc2c(ccc3cc(OC)c(OC)c(O)c32)cc1O	JMJD2A Tudor 10µM, PLK1 PBD block inconclusive, BAZ2B inh 7.1µM, HP1b binding inh inconclusive, PI5P4Ka inh -106
COC(=O)N1CCN(c2ccc(Cl)c(Cl)c2)CC1	none (no result: PI5P4Ka inh)
c1ccc(-c2cc(-c3nn4c(-c5ccco5)nnc4s3)c3ccccc3n2)cc1	JMJD2A Tudor inconclusive, PLK1 PBD block inconclusive (no result: PI5P4Ka inh)
Cc1ccc2[nH]c(=S)cc(C)c2c1	PLK1 PBD block 6µM
O=C(Nc1ccccc1O)c1ccc([N+](=O)[O-])cc1	none
CC(C)c1ccccc1NC(=O)CNCCc1ccc(C(F)(F)F)cc1	JMJD2A Tudor 14µM, BAZ2B inh 45µM, HP1b binding inh inconclusive
CCCn1nc(NS(=O)(=O)c2ccccc2)c2cc3ccccc3nc21	none (no result: PI5P4Ka inh)
COc1ccc(NC2CCN(C3CC(=O)N(c4ccc(F)c(Cl)c4)C3=O)CC2)cc1 (configuration not stated)	JMJD2A Tudor inconclusive, BAZ2B inh 45µM, HP1b binding inh inconclusive
COc1ccc(C2(CNC(=O)C(=O)Nc3ccc(C)cc3)CCOCC2)cc1	PLK1 PBD block 23.8µM
O=C(CN1CC(=O)Oc2ccccc21)OCC(=O)c1ccccc1	JMJD2A Tudor 20µM, GCN5L2 inh inconclusive, BAZ2B inh 12.6µM (no result: PI5P4Ka inh)
O=C(/C=C/c1cccs1)N1CCN(c2ccc(F)cc2)CC1	none
CCOc1ccc(NS(=O)(=O)c2cc(C(=O)NCCCN3CCCC3=O)ccc2C)cc1	none
COCc1cc(C2C(C(=O)c3ccco3)=C(O)C(=O)N2CCOCCO)ccc1O (configuration not stated)	JMJD2A Tudor 50µM, BAZ2B inh inconclusive
COc1ccc(CNc2cccc3[nH]c(C(F)(F)F)nc23)cc1OC	JMJD2A Tudor inconclusive, BAZ2B inh 50µM
Cc1nc(Cl)cc(CS(=O)(=O)c2ccc(Cl)cc2)n1	PLK1 PBD block inconclusive, BAZ2B inh 79.4µM
CCn1nc(NS(=O)(=O)c2ccccc2)c2cc3ccccc3nc21	JMJD2A Tudor inconclusive, PLK1 PBD block 26.7µM
CCCCCN(C(=O)CCC(=O)OCC(=O)N1CCCCC1)c1c(N)n(CCCC)c(=O)[nH]c1=O	none
COc1cc([N+](=O)[O-])cc(/C=N/NC(=O)c2cc(C)nc3ccccc23)c1O	JMJD2A Tudor 22.4µM, BAZ2B inh 20µM

Assay outcomes (PubChem)
